Experiment [1] has as its target Phospholipid hydroperoxide glutathione peroxidase GPX4 (Homo sapiens) (UniProt P36969). In words: Primary qHTS Assay for Inhibitors of Recombinant Selenoprotein Glutathione Peroxidase 4 (GPX4) (AID 1845192). Also: nearly all actives have a fitted effect of over 65% in size. The gist of the method:
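GR-coupled readout: 100 nM GR, 1 mM GSH, 0.5 mM NADPH; NADPH fluorescence (ex 340/em 450 nm) read at t=0 and after 15 min RT. GPX4 200 nM, preincubated 30 min with compound; substrate 0.5 mM CHP.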
In general terms: Quantitative high-throughput screening tests each substance at several concentrations.

Experiment [2] addresses Luciferin 4-monooxygenase (Photinus pyralis) (UniProt P08659). In words: Primary firefly luciferase (FLuc) qHTS assay for identification of artifact compounds. (AID 1845220). Also: nearly all actives have a fitted effect of over 60% in size. The gist of the method: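 Reaction readout was CCD-imaged luminescence, taken 5 min after adding 10 nM purified firefly enzyme to compound-treated wells holding 10 uM luciferin and ATP in pH 7.6 buffer.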

Experiment [3] in a line: Primary fluorescence-based thiol-reactive (MSTI) qHTS assay for identification of artifact compounds. (AID 1845221).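 Also: thiol-reactive compounds lower the probe fluorescence signal; nearly all actives have a fitted effect of over 65% in size.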 The method, boiled down:
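MSTI probe at 4 uM final in 2% DMSO/PBS pH 7.4; compounds, 1 h at room temperature in dark. Fluorescence Ex/Em 525/598 nm, normalised to Acetyl-MSTI and MSTI, fitted to 4-parameter Hill.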

The subject of experiment [4] is Nanoluciferase (engineered Oplophorus gracilirostris luciferase). In words: Primary Nanoluciferase (NLuc) qHTS assay for identification of artifact compounds. (AID 1845222).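 Also: NLuc secreted into diluted conditioned medium of S16 cells.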 The method, boiled down: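 Concentration-response data were obtained by luminescence after 5 min with Nano-Glo substrate at 1:100. The enzyme was diluted S16 NLuc-expressing cell medium, preincubated with compound for 15 min at RT. Curves were fitted with a 4-parameter Hill model.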

A short description of experiment [5]: Primary redox qHTS assay for identification of artifact compounds. (AID 1845223). The method, boiled down:
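Amplex Red (25 uM) and HRP (250 mU/mL) in HBSS, with compounds for 15 min, then 250 uM DTT for 30 min, room temperature, dark. Fluorescence 525/598 nm read; normalized to DMSO and 10 uM DA3003; Hill fit.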

Experiment [6] is described as follows: Quantitative High-Throughput drug screen in 47 multiple myeloma cell lines against the NCATS MIPE library collection: FR4_PLB cell viability assay (AID 1918924; also: nearly all actives have a fitted effect of over 35% in size; also: potency is read from the fitted curve at half-maximal effect). The gist of the method: (§1)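 Viability readout: CellTiter-Glo luminescence following 5 min room-temperature incubation with reagent. Prior exposure: 48 h, 37C, humidified 5% CO2, 500 cells per well.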

Experiment [7] in a line: Quantitative High-Throughput drug screen in 47 multiple myeloma cell lines against the NCATS MIPE library collection: Delta47_JCRB cell viability assay (AID 1918925; also: nearly all actives have a fitted effect of over 45% in size; also: potency is read from the fitted curve at half-maximal effect). The method, boiled down: (§2)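 Inhibition of cell viability is measured here. Each line was plated at 500 cells per well, treated with MIPE 4.0 drugs, kept 48 hours at 37C, then assayed for ATP content by CellTiter-Glo luminescence.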

Experiment [8] can be described thus: Quantitative High-Throughput drug screen in 47 multiple myeloma cell lines against the NCATS MIPE library collection: ARD_JJKsccE7 cell viability assay (AID 1918929; also: potency is read from the fitted curve at half-maximal effect). The gist of the method: as §2
Experiment [9] can be described thus: Quantitative High-Throughput drug screen in 47 multiple myeloma cell lines against the NCATS MIPE library collection: KHM11_PLB cell viability assay (AID 1918962). Also: nearly all actives have a fitted effect of over 35% in size. Also: potency is read from the fitted curve at half-maximal effect. The method, boiled down:
as §1

A short description of experiment [10]: Quantitative High-Throughput drug screen in 47 multiple myeloma cell lines against the NCATS MIPE library collection: INA6_PLB cell viability assay (AID 1918965; also: potency is read from the fitted curve at half-maximal effect; nearly all actives have a fitted effect of over 55% in size). The method, boiled down: (§3)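 Approved and investigational drugs from MIPE 4.0 were added by pin tool to 500 cells per well. After 48 hours at 37C, ATP-based CellTiter-Glo luminescence indicated remaining viability.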

The nature of experiment [11]: Quantitative High-Throughput drug screen in 47 multiple myeloma cell lines against the NCATS MIPE library collection: H1112_PLB cell viability assay (AID 1918967; also: nearly all actives have a fitted effect of over 30% in size; also: potency is read from the fitted curve at half-maximal effect). The method, boiled down: as §2
Experiment [12] in a line: Quantitative High-Throughput drug screen in 47 multiple myeloma cell lines against the NCATS MIPE library collection: EJM_DSMZ cell viability assay (AID 1918926; also: nearly all actives have a fitted effect of over 30% in size; also: potency is read from the fitted curve at half-maximal effect). The method, boiled down:
as §2

Experiment [13] in a line: Quantitative High-Throughput drug screen in 47 multiple myeloma cell lines against the NCATS MIPE library collection: AMO1_DSMZ cell viability assay (AID 1918927; also: nearly all actives have a fitted effect of over 30% in size; also: potency is read from the fitted curve at half-maximal effect). The gist of the method: as §2
A short description of experiment [14]: Quantitative High-Throughput drug screen in 47 multiple myeloma cell lines against the NCATS MIPE library collection: ARP1_JJKsccF8 cell viability assay (AID 1918928; also: nearly all actives have a fitted effect of over 40% in size; also: potency is read from the fitted curve at half-maximal effect). The method, boiled down:
(§4)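 Myeloma cells at 500 per well in 1536-well format treated with MIPE 4.0 library by pin transfer for 48 h at 37C, 5% CO2. Viability from ATP luminescence (CellTiter-Glo), normalized to DMSO (100%) and media-only (0%) wells.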

Experiment [15] in a line: Quantitative High-Throughput drug screen in 47 multiple myeloma cell lines against the NCATS MIPE library collection: Karpas620_DSMZ cell viability assay (AID 1918959). Also: nearly all actives have a fitted effect of over 30% in size. Also: potency is read from the fitted curve at half-maximal effect. The method, boiled down: as §1
A short description of experiment [16]: Quantitative High-Throughput drug screen in 47 multiple myeloma cell lines against the NCATS MIPE library collection: JIM3_ECACC cell viability assay (AID 1918963; also: potency is read from the fitted curve at half-maximal effect; nearly all actives have a fitted effect of over 35% in size). The method, boiled down: as §1
The nature of experiment [17]: Quantitative High-Throughput drug screen in 47 multiple myeloma cell lines against the NCATS MIPE library collection: JIM1_ECACC cell viability assay (AID 1918964; also: potency is read from the fitted curve at half-maximal effect). The method, boiled down: as §2
A short description of experiment [18]: Quantitative High-Throughput drug screen in 47 multiple myeloma cell lines against the NCATS MIPE library collection: KMM1_JCRB cell viability assay (AID 1918960). Also: nearly all actives have a fitted effect of over 30% in size. Also: potency is read from the fitted curve at half-maximal effect. The method, boiled down: as §4
Experiment [19] can be described thus: Quantitative High-Throughput drug screen in 47 multiple myeloma cell lines against the NCATS MIPE library collection: Karpas417_ECACC cell viability assay (AID 1918961). Also: potency is read from the fitted curve at half-maximal effect. As to conditions: Karpas417 myeloma viability, CellTiter-Glo ATP luminescence, 48 h; viability (% of DMSO): at 45.8 µM (top of the series). The gist of the method: as §3
Experiment [20] can be described thus: Quantitative High-Throughput drug screen in 47 multiple myeloma cell lines against the NCATS MIPE library collection: JJN3_DSMZ cell viability assay (AID 1918966; also: potency is read from the fitted curve at half-maximal effect; nearly all actives have a fitted effect of over 50% in size). The method, boiled down:
as §2

Unmarked numbers belong to inactive results. Records with an inconclusive call do not appear. The source made the active and inactive calls. Calls follow the shape of the dose curve; as a rule, active = well fitted curve in the direction sought with a large enough effect; inconclusive = small, poorly fitted or top-dose-only effect, or another doubt; inactive = no such curve, though single readings can be large; an effect the other way counts as inactive or inconclusive.

Phospholipid hydroperoxide glutathione peroxidase GPX4 (Homo sapiens), sequence (P36969 whole entry, looked up): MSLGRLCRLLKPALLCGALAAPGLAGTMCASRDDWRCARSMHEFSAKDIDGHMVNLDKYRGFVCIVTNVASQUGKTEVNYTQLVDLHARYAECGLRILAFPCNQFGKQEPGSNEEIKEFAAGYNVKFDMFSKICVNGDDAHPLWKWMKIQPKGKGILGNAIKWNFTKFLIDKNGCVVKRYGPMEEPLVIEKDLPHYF

For `O=C(O)CCNc1cc(N2CCc3ccccc3CC2)nc(-c2ccccn2)n1`, the Potency entry in experiment [1], in experiment [2], in experiment [3], in experiment [4], in experiment [6] and in [7] was “inactive” each time. Besides, the Potency entry in experiment [8], in experiment [9] and in experiment [11] was “inactive” each time. The call in experiment [5] was inactive. Besides, the Potency in [10] was 16.6 µM (active).

Turning to `NC(=O)c1noc([C@H](CCCC2CCCCC2)CC(=O)NO)n1`, the Potency result in [1], in experiment [2], in experiment [3] and in [4] was “inactive” each time. The compound was classed as inactive in experiment [5]. Moreover, the Potency was 6.62 µM (active) in experiment [6]; 9.35 µM (active) in experiment [7]; 14.8 µM (active) in experiment [12]; 4.18 µM (active) in experiment [13]; 14.8 µM (active) in experiment [14]; 7.43 µM (active) in [15]. For the same compound, the Potency is 20.9 µM (active) in [9], 23.5 µM (active) in [16], 5.9 µM (active) in [17] and 16.6 µM (active) in [11].

As to `O[C@@H](COc1cccc2ncccc12)CN1CCN(C2c3ccccc3[C@@H]3[C@H](c4ccccc42)C3(F)F)CC1` (some centres undefined), the Potency entry in experiment [1], in experiment [2], in experiment [3], in experiment [4], in experiment [13] and in [8] was “inactive” in each case. Also, the Potency result in experiment [15], in experiment [18] and in experiment [19] was “inactive” in each case. In addition, the compound was classed as inactive in experiment [5]. Also, the Potency is 16.6 µM (active) in experiment [7]; 23.5 µM (active) in [12]; 16.6 µM (active) in [9]; 13.2 µM (active) in [16]; 14.8 µM (active) in [20].

As for `C[C@@]1(c2cc(-c3cncnc3)c(F)cc2F)CCSC(N)=N1`, the Potency entry in [1], in [2], in experiment [3], in experiment [4], in experiment [7] and in experiment [12] was “inactive” in each case. Further, the Potency result in experiment [14] was “inactive”. Moreover, the compound was classed as inactive in experiment [5]. For the same compound, the Potency was 14.8 µM (active) in experiment [13]; 0.059 µM (active) in experiment [8]; 2.35 µM (active) in [15]; 3.32 µM (active) in experiment [9]; 23.5 µM (active) in [16].

Regarding `Clc1ccc(C2(c3ccc(-c4cn[nH]c4)cc3)CCNCC2)cc1`, the Potency result in experiment [1], in [2], in [3] and in experiment [4] was “inactive” in each case. Also, the call in [5] was inactive. Moreover, the Potency in experiment [6] was 20.9 µM (active); in experiment [7], 1.32 µM (active); in [12] it was 20.9 µM (active); in experiment [14], 23.5 µM (active); in [19], 6.62 µM (active); in experiment [9] it was 11.8 µM (active). Further, the Potency in [10] is 5.9 µM (active); in [20] it was 20.9 µM (active); in experiment [11], 16.6 µM (active).

Regarding `Cc1ccccc1-n1c(Cn2nc(-c3cccc(O)c3)c3c(N)ncnc32)nc2cccc(C)c2c1=O`, the Potency result in experiment [1], in [2], in experiment [3] and in experiment [4] was “inactive” throughout. In [5], the call was inactive. The Potency in experiment [6] was 8.33 µM (active); in experiment [7], 2.96 µM (active); in experiment [13], 0.372 µM (active); in experiment [8], 1.05 µM (active); in experiment [15], 0.833 µM (active); in experiment [18] it was 0.935 µM (active). The Potency in [19] is 4.18 µM (active); in [9] it was 18.7 µM (active); in experiment [16], 3.72 µM (active); in experiment [10], 1.05 µM (active); in experiment [11] it was 2.64 µM (active).

(Values after PubChem BioAssay (NCATS).)
